Data from PubChem BioAssay AID720553 (National Center for Advancing Translational Sciences (NCATS), 2013).
Screen size: about 340,000 compounds; about 3,300 (0.97%) were called active.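 Rule for the calls: active = maximum activity change below -70%; inconclusive = maximum activity change from -70% to -50%; inactive = maximum activity change above -50%.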 The full list was thinned out, with actives kept by preference.

Tested on: Potassium voltage-gated channel subfamily H member 2, brain isoform KCNH2 3.1 (human)
Experiment: qHTS for Inhibitors of KCHN2 3.1: Mutant qHTS
Conditions: U2OS KCNH2 3.1, thallium flux FluxOr; stronger effect = lower value
Procedure, shortened: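 Channel expression came from 3.1 mutant virus (1.77 x 10^8 /mL) applied to suspended U2OS cells for 4 h. Flux was tracked with FluxOr dye plus Red40 quencher, and kinetic rate constants normalized to controls.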
% is set by controls: 0 for no effect and ±100 for the full control effect.

Structure (SMILES)	activity change
C[C@H]1CN([C@@H](C)CO)C(=O)c2cc(C3=CCCCC3)cnc2O[C@@H]1CN(C)C(=O)Cc1ccccc1	-6.94% (inactive)
O=C(C(c1ccccc1)c1ccccc1)N1CCN(CC(O)COc2ccccc2)CC1 (centres undefined)	-70.2% (active)
CCOc1ccc(CC(=O)NC2CCN(Cc3ccccc3)CC2)cc1	19.9% (inactive)
CN(C)/C=C(/C(=O)c1ccc(Cl)cc1)S(=O)(=O)c1ccccc1	3.05% (inactive)
CCCCCCNC(=O)O[C@H]1CN(C(=O)OC(C)C)N(C(=O)OC(C)C)[C@@H]2CN(S(=O)(=O)c3ccc(C)cc3)C[C@]12O	0.662% (inactive)
Cc1noc(C)c1S(=O)(=O)N(C)C[C@H]1OCCCC[C@@H](C)Oc2ccc(NC(=O)CCCN(C)C)cc2C(=O)N([C@H](C)CO)C[C@@H]1C	18.2% (inactive)
S=C1SCN(CCN2CCOCC2)CN1Cc1ccccc1	-10.5% (inactive)
Cc1ccccc1NC(=O)Cc1nc(COC(=O)C(C)(C)Oc2ccc(Cl)cc2)cs1	0.0076% (inactive)
O=C(CSc1nnc(-c2cccnc2)n1Cc1ccco1)c1ccc(Cl)c(Cl)c1	-12.1% (inactive)
CCOc1ccc(NC(=O)CN(C)C(=O)c2cccc(S(=O)(=O)N3CCCC3)c2)cc1OCC	0.537% (inactive)
O=C(c1ccc(N2CCCC2=O)cc1)N1CCN(c2ccc(C(F)(F)F)cc2[N+](=O)[O-])CC1	6.83% (inactive)
O=C(CCCN1C(=O)C2C3C=CC(C3)C2C1=O)N1CCN(c2ccccc2)CC1 (centres undefined)	7.28% (inactive)
CSc1ncnc2c1ncn2CCCNCc1cccs1	3.07% (inactive)
CCCCCCN1C[C@H](O)[C@@H](n2cc(C3CC3)nn2)C[C@@H]1c1ccc(Cl)cc1	-39.7% (inactive)
Cc1ccn(CC(=O)NC2CCCN(Cc3ccccc3F)C2)n1 (centres undefined)	7.86% (inactive)
CC1CCC2(CC1)NC(=O)N(CC(=O)NCc1ccco1)C2=O (centres undefined)	15.5% (inactive)
COc1cc(NC(=O)c2cncc(-c3ccc(C#N)cc3)c2)cc(C(=O)Nc2cccc(C(F)(F)F)c2)c1	-82.3% (active)
S=C(NN=Cc1ccccn1)Nc1ccccn1	-6.69% (inactive)
CC(Sc1ccc(S(=O)(=O)N2CCN(C)CC2)cn1)C(=O)NC1CCCC(C)C1C (centres undefined)	-1.67% (inactive)
CN1OC[C@@H]2CN[C@H](c3ccc(-c4ccccc4)cc3)C[C@@H]21	-8.66% (inactive)
Cc1ccccc1S(=O)(=O)N1[C@@H](c2cccc(Cl)c2)C(C(=O)O)=CC[C@H]1c1ccc(Cl)cc1	10% (inactive)

Structure (SMILES)	activity change
O=C(CN1CCCCCC1)Nc1ccc(Cl)cc1F	7.99% (inactive)
CC(Oc1ccc(Cl)cc1)C(=O)Nc1ncccn1 (centres undefined)	5.84% (inactive)
O=C1CCC(=O)N1CCC(=O)N(C(=O)NC1CCCCC1)C1CCCCC1	-16.1% (inactive)
C[C@H]1CN([C@@H](C)CO)C(=O)CCCn2cc(nn2)CO[C@@H]1CN(C)S(=O)(=O)c1cccc(C#N)c1	-14.5% (inactive)
Cc1ccc(NC(=O)c2ccn(C(=O)Nc3ccccc3)n2)c(C)c1	11.1% (inactive)
COc1cccc(OCC(=O)NCCS(=O)(=O)N2CCN(c3ccccc3)CC2)c1	-1.4% (inactive)
CCCCC(c1nnnn1CS(=O)(=O)c1ccc(C)cc1)N1CCC(C(N)=O)CC1 (centres undefined)	5.52% (inactive)
O=C(C1CCN(C2CCN(Cc3ccc4cc(F)ccc4n3)CC2)CC1)N1CCCC1	-46.6% (inactive)
COc1ccc([C@H]2N[C@]3(CCCN(CC4CCCCC4)C3=O)[C@H]3C(=O)N(C)C(=O)[C@@H]23)cc1	4.21% (inactive)
O=C1c2ccccc2-c2ccccc2NC1O (centres undefined)	2.59% (inactive)
CC(C)=CCCC(C)CN1CCC(n2nccc2NC(=O)c2ccccc2)CC1 (centres undefined)	-34.5% (inactive)
CN1C(=O)/C(=C\c2ccc(-c3ccccc3)o2)SC1=S	-83.7% (active)
O=[N+]([O-])c1ccc(N2CCN(CC(O)COc3ccccc3)CC2)cc1 (centres undefined)	-90.3% (active)
O=C(Nc1cc(S(=O)(=O)N2CCOCC2)ccc1OCC(F)(F)F)c1ccc(N2CCCC2=O)cc1	-24.2% (inactive)
COc1ccc(S(=O)(=O)N2CCCCC2)cc1NC(=O)COc1ccccc1	-11.6% (inactive)
CCOC(=O)CSc1nnc(CNC(=O)c2ccco2)n1-c1ccc(F)cc1	-10.2% (inactive)
Cc1ccc(-c2ccc(CN3C(C(C)C)C(=O)N(Cc4cn(CCC5OCCCO5)nn4)CCS3(=O)=O)cc2)cc1 (centres undefined)	-5.44% (inactive)
COc1ccc(CN2C(=O)C(CC(=O)NCc3cccc4ccccc34)CC(C(=O)N3CCOCC3)=C2C)cc1 (centres undefined)	6.14% (inactive)
Cc1ccc2[nH]c(=O)c(CN(CC3COCCO3)C(=O)Nc3ccccc3C)cc2c1 (centres undefined)	-106% (active)
O=C1CC[C@H](O)CCN1[C@H](CSc1ccc(Br)cc1)Cc1ccccc1	8.81% (inactive)
COc1ccc2[nH]c(=O)c(CN(CC3CCCO3)C(=O)Nc3ccccc3)cc2c1 (centres undefined)	8.12% (inactive)

Structure (SMILES)	activity change
COc1ccc(CN2CN(C3CCCC3)CSC2=S)cc1	-9.2% (inactive)
COCCCNC(=O)COc1cc(C)c(Cl)c(C)c1	30.5% (inactive)
COc1ccc(Cn2nnc3c(=O)[nH]c(C4CCN(C(=O)c5ccccc5Cl)CC4)nc32)cc1	-29.8% (inactive)
COc1cccc(CC2(CO)CCCN(Cc3nc(-c4cccs4)oc3C)C2)c1 (centres undefined)	-14.6% (inactive)
OC(CN1C2=NCCCN2c2ccccc21)c1ccc(Br)cc1 (centres undefined)	-80.8% (active)
CNS(=O)(=O)c1ccc2c(c1)[nH]c(=S)n2C	9.63% (inactive)
CCOCCCN(C)C1CCN(C(=O)c2oc3ccccc3c2NC(=O)COc2cccc(C)c2)CC1	-107% (active)
O=S1(=O)CCN(C2CCCCCCCCCCC2)CC1	-0.635% (inactive)
O=C(NCCOc1ccccc1)N1[C@H]2CC[C@@H]1C=C(c1ccc(F)cc1OCc1ccccc1)C2	-21.8% (inactive)
O=C(CCN1CCN(C/C=C/c2ccccc2)CC1)Nc1cccc(F)c1	-109% (active)
CC1CCN(C(=O)CSc2nnc(-c3ccco3)n2N)CC1	13.4% (inactive)
CCN(CC)CCN(C(=O)c1ccc2c(c1)CCCC2)c1nc2c(OC)cccc2s1	-48.3% (inactive)
OCCC1CN(Cc2ccc(Oc3ncccn3)cc2)CCN1CCc1ccccc1 (centres undefined)	-3.13% (inactive)
COc1ccc(-c2ccc(CN3C(CC(C)C)C(=O)N(Cc4cn(CC5CCCCC5)nn4)CCS3(=O)=O)cc2)cc1 (centres undefined)	-16.5% (inactive)
CCC1CCC2(CC1)NC(=O)N(CC(=O)Nc1ccc(OC)cc1)C2=O (centres undefined)	10.2% (inactive)
Cc1cc(OCC(=O)NCC(O)c2ccccc2)c2c(C)c(C)c(=O)oc2c1 (centres undefined)	29.5% (inactive)
COc1cccc(OC)c1C(=O)N1CCN(Cc2ccccc2F)CC1	-6.56% (inactive)
COc1ccc(S(=O)(=O)NCC(c2ccc(C)cc2)N2CCN(C)CC2)cc1OC (centres undefined)	-2.06% (inactive)
CC1=C(C(=O)N(C)C)CC(CC(=O)NCCc2ccccn2)C(=O)N1CCC1=CCCCC1 (centres undefined)	6.34% (inactive)
O=C(OCc1ccccc1)N1CCC2CC1c1ccc(-c3ccc4c(c3)OCO4)cc12 (centres undefined)	6.28% (inactive)
COc1ccc(C(=O)NC2CC2)cc1OC1CCN(C/C=C/c2ccccc2)CC1	-96.9% (active)

Structure (SMILES)	activity change
COc1ccc(C(=O)Nc2sc(C)c(C)c2CN2CCOCC2)cc1	0.971% (inactive)
N#Cc1cccc(NC(=O)CN2CCCCCC2)c1	13.8% (inactive)
CCOC(=O)C1(CCOc2ccccc2)CCN(Cc2cc(OC)cc(OC)c2)CC1	-108% (active)
COc1ccc(NC(=O)CN2C(=O)NC(C)(c3ccccc3)C2=O)cn1 (centres undefined)	-3.34% (inactive)
COc1ccc(C(=O)NCC2CCCO2)cc1S(=O)(=O)NCc1ccc(Cl)cc1 (centres undefined)	-6.01% (inactive)
COc1ccc(CSc2nc(N3CCOCC3)c3c(c2C#N)CC(C)(C)OC3)cc1	-85.2% (active)
Cc1cc(N/N=C/c2ccccc2F)c2ccccc2n1	-142% (active)
Cc1cccc2sc(N(CCCN(C)C)C(=O)CCS(=O)(=O)c3ccccc3)nc12	-7.9% (inactive)
Cc1nn(-c2ncccn2)c2c1C(=O)CC(C)(C)C2Br (centres undefined)	-151% (active)
COC(=O)[C@@H](Cc1ccccc1)NC(=O)NCCc1ccccc1	-9.89% (inactive)
O=C(c1ccc(F)cc1)C1CCN(Cc2cn[nH]c2-c2ccccc2)CC1	-104% (active)
CCCNC(=O)c1ccc(N2CCC3(CC2)CC(c2cccc(Br)c2)=NO3)c(NC(=O)c2ccco2)c1	-83.4% (active)
C[C@H](CO)N1C[C@H](C)[C@H](CN(C)C(=O)c2ccncc2)OCc2ccccc2-c2c(n(C)c3ccccc23)C1=O	-0.608% (inactive)
CCC(C)NC(=O)c1ccc(N2CCC3(CC2)OCCO3)c([N+](=O)[O-])c1 (centres undefined)	15.4% (inactive)
C=CCn1nc(C(=O)OCC)cc1-c1sc(NC(=O)c2ccccc2)nc1C	21.3% (inactive)
CCOC(=O)N1CCN(CC(=O)Nc2ccc(F)cc2)CC1	-43.8% (inactive)
O=C(Nc1ccnn1C1CCN(Cc2cccc(OCCO)c2)CC1)C1CCCC1	5.49% (inactive)
O=C(C[C@H]1C[C@@H]2c3cc(NC(=O)C4CCC4)ccc3O[C@@H]2[C@H](CO)O1)NC1CCCCC1	-25.5% (inactive)
COc1ccc(-c2ccc3[nH]c4c(c3c2)CCN2C[C@H]3[C@H](C)ON(C)[C@H]3C[C@@H]42)cc1	-3.51% (inactive)
O=C1OCCC1=COCCCCOC=C1CCOC1=O	5.66% (inactive)
CC(Sc1nnc(CNC(=O)c2ccccc2F)n1C)C(=O)Nc1nccs1 (centres undefined)	-211% (active)
